{"source": "the supplement of paper PMC11732987", "about": "“Enantioselective OTUD7B fragment discovery through chemoproteomics screening and high-throughput optimisation” (Communications Chemistry, 2025)", "assay_in_all_cases": "log2 ratio of Biotin-Ahx-Ub-VS probe labelling (fragment/DMSO); higher = less target engagement (more negative = stronger competition), active = hit call of the paper (q ≤ 0.05, log2 ratio ≤ -1)", "conditions_in_all_cases": "compound concentration: 200 uM; treatment time: 3 h", "key": {"[1]": {"biological_target": "T1, OTUD6B (UniProt Q8N6M0)", "T1 sequence (whole entry)": "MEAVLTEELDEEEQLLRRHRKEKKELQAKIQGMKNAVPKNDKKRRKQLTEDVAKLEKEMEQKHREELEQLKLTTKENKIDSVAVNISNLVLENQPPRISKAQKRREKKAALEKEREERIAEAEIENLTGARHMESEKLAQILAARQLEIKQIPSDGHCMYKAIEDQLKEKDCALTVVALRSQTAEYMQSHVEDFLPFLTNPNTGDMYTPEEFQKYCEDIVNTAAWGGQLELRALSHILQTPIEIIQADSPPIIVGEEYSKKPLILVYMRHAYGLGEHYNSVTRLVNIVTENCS", "procedure,_shortened": "(§1)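 Using Biotin-Ahx-Ub-VS at 0.5 µM final for 1 h, DUBs were labelled in HEK293T lysate (495 µg per sample) that had first been treated in triplicate with fragment at 200 µM or vehicle for 3 h. NeutrAvidin enrichment, LysC and trypsin digestion and diaPASEF LC-MS/MS followed. Spectronaut label-free quantities were global-median-normalised. Values are average log2 fragment/vehicle ratios by unpaired t-test, using proteins with ≥2 unique peptides.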"}, "[2]": {"biological_target": "T2, OTUD7B (UniProt Q6GQQ9)", "T2 sequence (whole entry)": "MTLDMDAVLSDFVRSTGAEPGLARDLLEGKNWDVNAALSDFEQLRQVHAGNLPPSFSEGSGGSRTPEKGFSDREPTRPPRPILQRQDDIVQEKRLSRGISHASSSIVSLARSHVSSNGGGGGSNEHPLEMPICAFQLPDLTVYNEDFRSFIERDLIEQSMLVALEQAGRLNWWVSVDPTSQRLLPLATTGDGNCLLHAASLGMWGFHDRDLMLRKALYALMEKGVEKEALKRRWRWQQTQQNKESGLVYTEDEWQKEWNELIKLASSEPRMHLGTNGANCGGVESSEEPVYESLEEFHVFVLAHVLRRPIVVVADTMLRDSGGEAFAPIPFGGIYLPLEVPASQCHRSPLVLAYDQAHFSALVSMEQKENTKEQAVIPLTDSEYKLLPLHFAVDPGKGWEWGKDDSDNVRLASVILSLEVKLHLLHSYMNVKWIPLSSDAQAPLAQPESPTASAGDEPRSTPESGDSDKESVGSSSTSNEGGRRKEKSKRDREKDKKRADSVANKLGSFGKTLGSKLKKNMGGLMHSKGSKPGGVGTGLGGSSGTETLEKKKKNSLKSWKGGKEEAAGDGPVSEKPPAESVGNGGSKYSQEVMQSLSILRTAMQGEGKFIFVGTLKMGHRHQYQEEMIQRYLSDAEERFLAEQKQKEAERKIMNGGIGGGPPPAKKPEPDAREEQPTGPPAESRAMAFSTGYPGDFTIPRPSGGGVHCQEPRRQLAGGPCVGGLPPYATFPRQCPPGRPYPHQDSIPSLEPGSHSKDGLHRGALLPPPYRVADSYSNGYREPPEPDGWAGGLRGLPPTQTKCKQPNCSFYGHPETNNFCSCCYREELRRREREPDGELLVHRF", "procedure,_shortened": "as §1"}, "[3]": {"biological_target": "PRPF8 (UniProt Q6P2Q9)", "procedure,_shortened": "as §1"}, "[4]": {"biological_target": "T3, PSMD7 (UniProt P51665)", "T3 sequence (whole entry)": "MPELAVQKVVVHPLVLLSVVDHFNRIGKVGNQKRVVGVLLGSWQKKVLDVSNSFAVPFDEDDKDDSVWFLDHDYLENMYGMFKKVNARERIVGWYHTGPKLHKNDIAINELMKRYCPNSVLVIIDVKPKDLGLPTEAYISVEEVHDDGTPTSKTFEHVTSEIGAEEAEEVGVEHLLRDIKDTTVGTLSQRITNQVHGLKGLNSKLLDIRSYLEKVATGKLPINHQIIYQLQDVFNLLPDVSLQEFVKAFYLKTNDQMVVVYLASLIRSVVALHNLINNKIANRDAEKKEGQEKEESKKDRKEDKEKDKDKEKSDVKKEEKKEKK", "procedure,_shortened": "as §1"}, "[5]": {"biological_target": "UCHL1 (UniProt P09936)", "sequence (P09936 whole entry, looked up)": "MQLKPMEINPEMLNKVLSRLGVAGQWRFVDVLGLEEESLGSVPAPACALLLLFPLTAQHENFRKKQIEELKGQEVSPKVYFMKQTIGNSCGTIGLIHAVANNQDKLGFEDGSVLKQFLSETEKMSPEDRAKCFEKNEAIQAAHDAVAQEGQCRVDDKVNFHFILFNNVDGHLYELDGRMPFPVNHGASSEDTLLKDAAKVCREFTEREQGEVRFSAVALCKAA", "procedure,_shortened": "as §1"}, "[6]": {"biological_target": "T4, UCHL3 (UniProt P15374)", "T4 sequence (whole entry)": "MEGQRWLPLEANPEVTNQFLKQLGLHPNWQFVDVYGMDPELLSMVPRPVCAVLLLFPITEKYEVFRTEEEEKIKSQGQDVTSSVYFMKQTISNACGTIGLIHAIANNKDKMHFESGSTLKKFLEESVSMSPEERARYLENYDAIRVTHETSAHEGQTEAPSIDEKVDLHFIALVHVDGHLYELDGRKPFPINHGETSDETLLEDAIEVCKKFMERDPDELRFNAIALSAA", "procedure,_shortened": "as §1"}, "[7]": {"biological_target": "T5, UCHL5 (UniProt Q9Y5K5)", "T5 sequence (whole entry)": "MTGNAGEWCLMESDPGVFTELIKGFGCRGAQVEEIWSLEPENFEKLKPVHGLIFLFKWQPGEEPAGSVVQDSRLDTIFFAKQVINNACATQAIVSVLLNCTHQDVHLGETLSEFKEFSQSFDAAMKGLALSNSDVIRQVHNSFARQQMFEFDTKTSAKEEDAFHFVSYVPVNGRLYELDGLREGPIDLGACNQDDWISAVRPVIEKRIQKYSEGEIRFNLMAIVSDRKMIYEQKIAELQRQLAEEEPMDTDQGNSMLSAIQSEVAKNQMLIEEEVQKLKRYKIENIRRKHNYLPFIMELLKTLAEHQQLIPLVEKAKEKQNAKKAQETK", "procedure,_shortened": "as §1"}, "[8]": {"biological_target": "USP10 (UniProt Q14694)", "sequence (Q14694 whole entry)": "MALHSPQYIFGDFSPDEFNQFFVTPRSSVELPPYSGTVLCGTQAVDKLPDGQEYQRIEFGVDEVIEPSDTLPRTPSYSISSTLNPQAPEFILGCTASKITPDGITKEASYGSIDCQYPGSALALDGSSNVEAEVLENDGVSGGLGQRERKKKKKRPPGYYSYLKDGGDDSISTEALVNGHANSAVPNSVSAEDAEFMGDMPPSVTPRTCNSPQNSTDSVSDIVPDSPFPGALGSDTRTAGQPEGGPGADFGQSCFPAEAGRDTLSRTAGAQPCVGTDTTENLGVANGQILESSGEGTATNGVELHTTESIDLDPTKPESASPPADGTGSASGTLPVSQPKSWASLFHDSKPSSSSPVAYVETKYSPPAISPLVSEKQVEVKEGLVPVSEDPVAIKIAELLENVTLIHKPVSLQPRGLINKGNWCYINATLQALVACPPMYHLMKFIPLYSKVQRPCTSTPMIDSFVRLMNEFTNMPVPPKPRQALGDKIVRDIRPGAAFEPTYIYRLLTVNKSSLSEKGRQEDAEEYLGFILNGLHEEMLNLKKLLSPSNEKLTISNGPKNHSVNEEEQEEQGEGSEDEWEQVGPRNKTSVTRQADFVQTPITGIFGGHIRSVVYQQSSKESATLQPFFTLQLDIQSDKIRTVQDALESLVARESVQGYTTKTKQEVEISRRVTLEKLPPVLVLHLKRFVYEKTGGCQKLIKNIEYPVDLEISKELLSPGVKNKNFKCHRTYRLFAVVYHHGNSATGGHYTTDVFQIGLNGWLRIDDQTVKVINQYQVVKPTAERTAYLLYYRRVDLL", "procedure,_shortened": "as §1"}, "[9]": {"biological_target": "T6, USP15 (UniProt Q9Y4E8)", "T6 sequence (whole entry)": "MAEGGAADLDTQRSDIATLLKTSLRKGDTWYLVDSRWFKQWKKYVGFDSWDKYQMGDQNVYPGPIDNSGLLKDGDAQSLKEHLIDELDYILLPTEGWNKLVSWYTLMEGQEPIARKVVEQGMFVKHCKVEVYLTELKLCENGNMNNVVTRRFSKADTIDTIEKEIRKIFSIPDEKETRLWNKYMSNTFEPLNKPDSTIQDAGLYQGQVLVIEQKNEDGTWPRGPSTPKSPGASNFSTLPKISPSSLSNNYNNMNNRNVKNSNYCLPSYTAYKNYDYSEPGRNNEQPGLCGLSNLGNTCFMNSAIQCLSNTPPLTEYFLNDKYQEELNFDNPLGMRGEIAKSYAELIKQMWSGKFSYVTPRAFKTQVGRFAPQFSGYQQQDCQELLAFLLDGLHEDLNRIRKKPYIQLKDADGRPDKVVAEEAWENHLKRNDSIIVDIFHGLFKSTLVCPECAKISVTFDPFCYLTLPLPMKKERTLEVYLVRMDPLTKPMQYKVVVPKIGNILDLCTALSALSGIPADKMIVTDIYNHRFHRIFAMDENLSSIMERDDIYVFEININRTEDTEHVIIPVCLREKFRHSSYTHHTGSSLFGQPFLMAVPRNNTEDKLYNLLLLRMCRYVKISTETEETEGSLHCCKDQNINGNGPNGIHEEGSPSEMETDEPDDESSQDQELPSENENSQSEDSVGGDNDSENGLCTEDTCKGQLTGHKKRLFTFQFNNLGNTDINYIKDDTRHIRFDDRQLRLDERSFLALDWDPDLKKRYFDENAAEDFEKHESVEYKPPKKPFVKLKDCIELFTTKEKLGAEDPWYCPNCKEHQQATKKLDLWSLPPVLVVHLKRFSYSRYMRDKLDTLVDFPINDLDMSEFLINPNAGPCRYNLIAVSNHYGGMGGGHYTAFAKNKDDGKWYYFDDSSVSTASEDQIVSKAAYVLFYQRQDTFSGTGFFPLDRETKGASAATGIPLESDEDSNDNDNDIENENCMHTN", "procedure,_shortened": "as §1"}, "[10]": {"biological_target": "USP16 (UniProt Q9Y5T5)", "sequence (Q9Y5T5 whole entry, looked up)": "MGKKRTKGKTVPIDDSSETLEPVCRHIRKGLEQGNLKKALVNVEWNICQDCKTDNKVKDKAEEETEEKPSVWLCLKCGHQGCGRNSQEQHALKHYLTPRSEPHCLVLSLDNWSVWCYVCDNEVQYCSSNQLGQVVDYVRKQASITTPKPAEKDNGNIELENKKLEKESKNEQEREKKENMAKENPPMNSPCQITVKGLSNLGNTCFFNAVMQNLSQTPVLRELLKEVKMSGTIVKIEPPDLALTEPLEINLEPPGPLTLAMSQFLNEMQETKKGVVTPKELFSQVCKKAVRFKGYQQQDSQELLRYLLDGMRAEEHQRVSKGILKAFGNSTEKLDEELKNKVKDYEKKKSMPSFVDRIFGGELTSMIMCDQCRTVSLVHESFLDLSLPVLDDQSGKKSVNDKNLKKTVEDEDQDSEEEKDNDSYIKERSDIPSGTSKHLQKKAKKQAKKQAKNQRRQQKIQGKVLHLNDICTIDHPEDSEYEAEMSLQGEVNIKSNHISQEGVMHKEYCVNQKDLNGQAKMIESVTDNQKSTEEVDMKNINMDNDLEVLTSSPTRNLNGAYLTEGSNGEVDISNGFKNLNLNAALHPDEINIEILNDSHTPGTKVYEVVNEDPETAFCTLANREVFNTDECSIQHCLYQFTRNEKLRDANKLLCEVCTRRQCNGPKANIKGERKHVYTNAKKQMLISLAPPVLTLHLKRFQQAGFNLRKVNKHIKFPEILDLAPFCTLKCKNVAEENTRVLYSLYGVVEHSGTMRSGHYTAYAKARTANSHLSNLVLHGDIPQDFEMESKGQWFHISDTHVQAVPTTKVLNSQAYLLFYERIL", "procedure,_shortened": "as §1"}}, "note": "A number with no mark means an inactive call."}
{"smiles": "Cl.Cn1ncc2c1CCCC2NC(=O)CCl", "note": "(stereo not given)", "values": [{"measurement": "log2 ratio of Biotin-Ahx-Ub-VS probe labelling", "setting": "[1]", "result": -0.272}, {"measurement": "log2 ratio of Biotin-Ahx-Ub-VS probe labelling", "setting": "[2]", "result": "-2.04 (active)"}, {"measurement": "log2 ratio of Biotin-Ahx-Ub-VS probe labelling", "setting": "[3]", "result": 0.261}, {"measurement": "log2 ratio of Biotin-Ahx-Ub-VS probe labelling", "setting": "[4]", "result": 0.0323}, {"measurement": "log2 ratio of Biotin-Ahx-Ub-VS probe labelling", "setting": "[5]", "result": "-1.71 (active)"}, {"measurement": "log2 ratio of Biotin-Ahx-Ub-VS probe labelling", "setting": "[6]", "result": 0.241}, {"measurement": "log2 ratio of Biotin-Ahx-Ub-VS probe labelling", "setting": "[7]", "result": -0.145}, {"measurement": "log2 ratio of Biotin-Ahx-Ub-VS probe labelling", "setting": "[8]", "result": -0.078}, {"measurement": "log2 ratio of Biotin-Ahx-Ub-VS probe labelling", "setting": "[9]", "result": -0.335}, {"measurement": "log2 ratio of Biotin-Ahx-Ub-VS probe labelling", "setting": "[10]", "result": -0.096}]}
